Data on 22 compounds can be found in PubChem BioAssay (EPA / NIEHS).

The target in experiment [1] is guinea pig Opioid, Kappa 1 Receptor (OpiateK), OPRK1 (gene 100135587) (UniProt P41144). In words: NVS_GPCR_gOpiateK: NovaScreen (NVS) G Protein-Coupled Receptor Assay for guinea pig Opioid, Kappa 1 Receptor (OpiateK) (AID 2283252).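 Also: active means reduced radioligand binding relative to DMSO.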 The method in brief: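 Signal is scintillation counts of filter-trapped radioligand bound to guinea pig cerebellar membrane receptor, measured 2 hours post-dosing. Activity is loss of binding versus DMSO, first at 25 uM in duplicate, then as concentration series for actives.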

In experiment [2] the target is human Adenosine A1 Receptor (AdoRA1), ADORA1 (gene 134) (UniProt P30542). In words: NVS_GPCR_hAdoRA1: NovaScreen (NVS) G Protein-Coupled Receptor Assay for human Adenosine A1 Receptor (AdoRA1) (AID 2283254). In short, it runs like this:
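Hum. cortical membranes + radioligand, cmpd 1 h; filtration, scintillation count. Readout = decrease vs DMSO. Primary 25 uM dup; hits → conc. series.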

Experiment [3] addresses human Serotonin, 5-Hydroxytryptamine Receptor 7 (5HT7), HTR7 (gene 3363) (UniProt P34969). In words: NVS_GPCR_h5HT7: NovaScreen (NVS) G Protein-Coupled Receptor Assay for human Serotonin, 5-Hydroxytryptamine Receptor 7 (5HT7) (AID 2283255).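 Also: hits reduce specific radioligand binding relative to DMSO.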 The method in brief:
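Radioligand displacement on membranes from CHO cells expressing human 5HT7, 1 h incubation, filter-based scintillation counting. Primary screen used a single 25 uM concentration in duplicate; actives were followed up in concentration series.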

Experiment [4] deals with human Adrenergic, Beta 3 Receptor (Adrb3), ADRB3 (gene 155) (UniProt P13945). In words: NVS_GPCR_hAdrb3: NovaScreen (NVS) G Protein-Coupled Receptor Assay for human Adrenergic, Beta 3 Receptor (Adrb3) (AID 2283262). The method in brief:
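Membranes from SK-N-MC cells pretreated with isoproterenol and 8-bromo-cAMP were used in a radioligand competitive displacement binding assay. Binding was read by filter-based scintillation counting 1 hour after dosing. Primary screening was in duplicate at 25 uM, with concentration series in follow-up.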

Experiment [5] concerns the target human Endothelin Receptor Type A (ETA), EDNRA (gene 1909) (UniProt P25101). In words: NVS_GPCR_hETA: NovaScreen (NVS) G Protein-Coupled Receptor Assay for human Endothelin Receptor Type A (ETA) (AID 2283265). The method in brief:
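Cell-free radioligand displacement using SH-SY5Y-derived protein, 3 h incubation, filter-based scintillation counting. Primary screen in duplicate at 25 uM; actives then run in concentration-response up to 50 uM; loss of binding fitted versus DMSO.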

Experiment [6] deals with human Adenosine A2a Receptor (AdoRA2a), ADORA2A (gene 135) (UniProt P29274). As to the kind of experiment: NVS_GPCR_hAdoRA2a: NovaScreen (NVS) G Protein-Coupled Receptor Assay for human Adenosine A2a Receptor (AdoRA2a) (AID 2283256). In short, it runs like this: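 Radioligand displacement on HEK293-derived membrane protein, cell-free; filter-based scintillation counting 1.5 hours after dosing, loss of signal vs DMSO. Single-point duplicate screen at 25 uM, actives retested in concentration series.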

The target in experiment [7] is human Serotonin, 5-Hydroxytryptamine Receptor 6 (5HT6), HTR6 (gene 3362) (UniProt P50406). As to the kind of experiment: NVS_GPCR_h5HT6: NovaScreen (NVS) G Protein-Coupled Receptor Assay for human Serotonin, 5-Hydroxytryptamine Receptor 6 (5HT6) (AID 2283253). In short, it runs like this: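 Radioligand binding to 5HT6 in HEK293-derived membranes, cell-free, 1 h after dosing; bound ligand measured by filter-based scintillation counting. Primary screen in duplicate at 25 uM; actives retested in concentration series.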

Experiment [8] concerns the target Type-1 angiotensin II receptor (Homo sapiens) (UniProt P30556). As to the kind of experiment: NVS_GPCR_hAT1: NovaScreen (NVS) G Protein-Coupled Receptor Assay for human Angiotensin II receptor type 1 (AT1) (AID 2283263). The method in brief: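 Membranes from KAN-TS cells; radioligand competitive displacement, 3 h, filtration and scintillation counting. Single-point duplicate screen at 25 uM, then concentration-response up to 50 uM for hits; loss of signal fitted versus DMSO.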

Experiment [9] deals with human Endothelin Receptor Type B (ETB), EDNRB (gene 1910) (UniProt P24530). As to the kind of experiment: NVS_GPCR_hETB: NovaScreen (NVS) G Protein-Coupled Receptor Assay for human Endothelin Receptor Type B (ETB) (AID 2283267). The method in brief: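 Human astrocytoma cell membranes; radioligand competitive binding read by filter scintillation counting 4 hours after dosing. Single-concentration duplicate screen at 25 uM, then singleton concentration-response up to 50 uM; loss of signal versus DMSO.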

Experiment [10] has as its target human Leukotriene B4 Receptor 1 (LTB4-BLT1), LTB4R (gene 1241) (UniProt Q15722). As to the kind of experiment: NVS_GPCR_hLTB4_BLT1: NovaScreen (NVS) G Protein-Coupled Receptor Assay for human Leukotriene B4 Receptor 1 (LTB4-BLT1) (AID 2283271). The method in brief:
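Radioligand displacement binding on receptor extracted from human neutrophils, cell-free, 1 h after dosing; filter-based scintillation counting. Primary screen in duplicate at 25 uM, actives retested in concentration-response up to 50 uM; loss of signal versus DMSO.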

Experiment [11] has as its target human Adrenergic, Beta 1 Receptor (Adrb1), ADRB1 (gene 153) (UniProt P08588). In words: NVS_GPCR_hAdrb1: NovaScreen (NVS) G Protein-Coupled Receptor Assay for human Adrenergic, Beta 1 Receptor (Adrb1) (AID 2283258). In short, it runs like this:
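Cell-free radioligand displacement on receptor from human neuroepithelioma cells; 2 h after dosing, filter-based scintillation counting. Primary screen in duplicate at 25 uM, actives retested in concentration series; loss of signal vs DMSO baseline.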

The target of experiment [12] is D(1A) dopamine receptor (Homo sapiens) (UniProt P21728). As to the kind of experiment: NVS_GPCR_hDRD1: NovaScreen (NVS) G Protein-Coupled Receptor Assay for human Dopamine Receptor D1 (DRD1) (AID 2283269). The method in brief:
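HEK293-derived receptor preparation; radioligand competitive displacement; 1 h; filtration + scintillation counting. DMSO = negative control/baseline. Primary: 25 uM, duplicate; secondary: concentration–response for actives.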

The target in experiment [13] is human Histamine 1 Receptor (H1), HRH1 (gene 3269) (UniProt P35367). As to the kind of experiment: NVS_GPCR_hH1: NovaScreen (NVS) G Protein-Coupled Receptor Assay for human Histamine 1 Receptor (H1) (AID 2283268). In short, it runs like this: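 Cell-free radioligand displacement at human H1 receptor, 1 h, filter scintillation counting; primary screen 25 uM in duplicate, hits in concentration series; loss of binding fitted vs DMSO.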

The target of experiment [14] is human Dopamine Receptor D4.4 (DRD4.4), DRD4 (gene 1815) (UniProt P21917). In words: NVS_GPCR_hDRD4.4: NovaScreen (NVS) G Protein-Coupled Receptor Assay for human Dopamine Receptor D4.4 (DRD4.4) (AID 2283264). The method in brief:
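Radioligand displacement on human DRD4.4 from CHO-derived membranes, 1 hour incubation, bound counts read by filtration and scintillation. Primary screen in duplicate at 25 uM; actives followed up in concentration series.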

The structures appear in SMILES notation. Records with an inconclusive call do not appear. The source made the active and inactive calls. The calls were made as follows: active = hit-call score of the fitted dose curve at least 0.9, where 1 is the maximum; inconclusive = response in the unintended direction; inactive = score below 0.9.

human Adrenergic, Beta 3 Receptor (Adrb3), ADRB3 (gene 155), sequence (P13945 whole entry, looked up): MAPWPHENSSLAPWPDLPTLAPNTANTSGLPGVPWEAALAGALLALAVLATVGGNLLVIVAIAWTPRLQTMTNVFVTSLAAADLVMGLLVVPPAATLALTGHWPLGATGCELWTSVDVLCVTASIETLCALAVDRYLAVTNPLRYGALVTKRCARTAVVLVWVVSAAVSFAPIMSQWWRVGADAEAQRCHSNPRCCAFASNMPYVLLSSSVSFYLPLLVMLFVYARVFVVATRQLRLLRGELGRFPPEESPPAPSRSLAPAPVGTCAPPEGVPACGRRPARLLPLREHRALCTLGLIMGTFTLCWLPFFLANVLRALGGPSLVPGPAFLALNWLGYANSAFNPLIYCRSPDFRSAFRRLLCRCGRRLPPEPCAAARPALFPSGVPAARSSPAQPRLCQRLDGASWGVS
human Adenosine A1 Receptor (AdoRA1), ADORA1 (gene 134), sequence (P30542 whole entry, looked up): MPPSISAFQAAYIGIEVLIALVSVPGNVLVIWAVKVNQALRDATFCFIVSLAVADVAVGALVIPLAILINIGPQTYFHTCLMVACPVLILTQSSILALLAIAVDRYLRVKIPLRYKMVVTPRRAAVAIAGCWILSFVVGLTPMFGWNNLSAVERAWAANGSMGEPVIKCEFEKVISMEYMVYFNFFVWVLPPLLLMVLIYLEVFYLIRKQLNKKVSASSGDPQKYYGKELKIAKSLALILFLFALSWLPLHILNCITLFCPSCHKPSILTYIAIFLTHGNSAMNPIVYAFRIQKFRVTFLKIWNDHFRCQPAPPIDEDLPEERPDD
human Endothelin Receptor Type B (ETB), EDNRB (gene 1910), sequence (P24530 whole entry, looked up): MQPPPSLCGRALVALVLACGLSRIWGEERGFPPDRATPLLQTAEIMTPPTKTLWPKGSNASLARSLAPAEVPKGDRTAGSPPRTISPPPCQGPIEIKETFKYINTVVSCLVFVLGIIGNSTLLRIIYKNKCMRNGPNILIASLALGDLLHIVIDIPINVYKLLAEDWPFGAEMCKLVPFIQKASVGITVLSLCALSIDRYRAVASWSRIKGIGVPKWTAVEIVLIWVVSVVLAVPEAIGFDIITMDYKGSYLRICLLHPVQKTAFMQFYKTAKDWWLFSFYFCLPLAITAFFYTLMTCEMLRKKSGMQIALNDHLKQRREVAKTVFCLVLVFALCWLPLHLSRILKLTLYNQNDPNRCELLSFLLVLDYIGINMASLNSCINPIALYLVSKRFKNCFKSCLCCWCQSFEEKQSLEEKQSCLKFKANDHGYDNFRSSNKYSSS
Type-1 angiotensin II receptor (Homo sapiens), sequence (P30556 whole entry, looked up): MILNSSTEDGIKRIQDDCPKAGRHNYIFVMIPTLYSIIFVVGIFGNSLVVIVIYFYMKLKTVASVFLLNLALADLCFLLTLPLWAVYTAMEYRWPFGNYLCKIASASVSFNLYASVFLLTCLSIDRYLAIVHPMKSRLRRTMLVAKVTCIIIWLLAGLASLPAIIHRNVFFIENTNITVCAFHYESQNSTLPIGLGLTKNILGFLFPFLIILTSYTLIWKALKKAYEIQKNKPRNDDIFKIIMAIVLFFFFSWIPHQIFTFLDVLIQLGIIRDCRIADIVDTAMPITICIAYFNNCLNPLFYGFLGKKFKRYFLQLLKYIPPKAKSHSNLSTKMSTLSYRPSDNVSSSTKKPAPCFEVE
human Serotonin, 5-Hydroxytryptamine Receptor 7 (5HT7), HTR7 (gene 3363), sequence (P34969 whole entry, looked up): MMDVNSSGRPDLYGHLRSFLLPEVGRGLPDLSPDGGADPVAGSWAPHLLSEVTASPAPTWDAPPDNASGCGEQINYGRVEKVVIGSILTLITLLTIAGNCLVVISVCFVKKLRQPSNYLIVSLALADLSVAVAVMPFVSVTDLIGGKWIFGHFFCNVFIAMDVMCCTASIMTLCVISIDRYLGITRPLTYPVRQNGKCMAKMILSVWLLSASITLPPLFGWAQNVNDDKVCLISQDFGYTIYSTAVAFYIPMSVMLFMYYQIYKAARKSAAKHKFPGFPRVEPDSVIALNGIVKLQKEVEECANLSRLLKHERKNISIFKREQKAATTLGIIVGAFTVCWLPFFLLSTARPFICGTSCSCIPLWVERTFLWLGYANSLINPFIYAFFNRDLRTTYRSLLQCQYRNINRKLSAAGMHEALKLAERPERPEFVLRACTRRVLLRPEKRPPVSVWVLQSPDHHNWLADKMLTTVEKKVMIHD
human Adenosine A2a Receptor (AdoRA2a), ADORA2A (gene 135), sequence (P29274 whole entry, looked up): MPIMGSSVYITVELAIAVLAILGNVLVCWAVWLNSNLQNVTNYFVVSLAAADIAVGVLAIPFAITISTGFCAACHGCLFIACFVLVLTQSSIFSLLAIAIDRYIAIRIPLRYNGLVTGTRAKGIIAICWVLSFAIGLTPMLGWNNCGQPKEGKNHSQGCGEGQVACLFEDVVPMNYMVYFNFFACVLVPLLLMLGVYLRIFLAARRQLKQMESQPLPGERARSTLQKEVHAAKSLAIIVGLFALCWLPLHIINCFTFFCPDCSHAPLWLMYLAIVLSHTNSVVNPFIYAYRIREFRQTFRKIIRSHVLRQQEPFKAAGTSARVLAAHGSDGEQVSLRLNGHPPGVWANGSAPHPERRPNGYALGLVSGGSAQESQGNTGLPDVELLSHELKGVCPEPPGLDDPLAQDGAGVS
human Adrenergic, Beta 1 Receptor (Adrb1), ADRB1 (gene 153), sequence (P08588 whole entry, looked up): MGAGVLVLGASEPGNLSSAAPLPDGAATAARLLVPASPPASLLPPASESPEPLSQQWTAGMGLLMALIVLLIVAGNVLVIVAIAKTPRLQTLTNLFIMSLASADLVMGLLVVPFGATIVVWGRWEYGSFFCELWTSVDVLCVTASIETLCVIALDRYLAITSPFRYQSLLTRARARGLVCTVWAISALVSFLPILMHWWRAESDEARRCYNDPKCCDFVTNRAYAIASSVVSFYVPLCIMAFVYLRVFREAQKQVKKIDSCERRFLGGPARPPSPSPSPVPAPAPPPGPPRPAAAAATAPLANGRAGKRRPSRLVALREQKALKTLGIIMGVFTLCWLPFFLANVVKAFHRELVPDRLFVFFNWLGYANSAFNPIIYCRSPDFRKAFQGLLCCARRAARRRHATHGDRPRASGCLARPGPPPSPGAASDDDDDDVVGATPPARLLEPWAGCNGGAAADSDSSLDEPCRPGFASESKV
human Leukotriene B4 Receptor 1 (LTB4-BLT1), LTB4R (gene 1241), sequence (Q15722 whole entry, looked up): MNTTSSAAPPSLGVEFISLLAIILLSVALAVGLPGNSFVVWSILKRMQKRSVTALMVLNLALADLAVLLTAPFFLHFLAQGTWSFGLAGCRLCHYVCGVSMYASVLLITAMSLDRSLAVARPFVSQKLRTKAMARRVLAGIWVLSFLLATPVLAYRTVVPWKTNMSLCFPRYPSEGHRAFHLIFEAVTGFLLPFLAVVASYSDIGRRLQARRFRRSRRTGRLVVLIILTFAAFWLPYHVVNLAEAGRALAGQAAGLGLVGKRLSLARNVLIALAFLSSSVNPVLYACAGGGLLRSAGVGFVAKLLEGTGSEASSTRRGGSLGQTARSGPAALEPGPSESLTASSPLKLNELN
guinea pig Opioid, Kappa 1 Receptor (OpiateK), OPRK1 (gene 100135587), sequence (P41144 whole entry, looked up): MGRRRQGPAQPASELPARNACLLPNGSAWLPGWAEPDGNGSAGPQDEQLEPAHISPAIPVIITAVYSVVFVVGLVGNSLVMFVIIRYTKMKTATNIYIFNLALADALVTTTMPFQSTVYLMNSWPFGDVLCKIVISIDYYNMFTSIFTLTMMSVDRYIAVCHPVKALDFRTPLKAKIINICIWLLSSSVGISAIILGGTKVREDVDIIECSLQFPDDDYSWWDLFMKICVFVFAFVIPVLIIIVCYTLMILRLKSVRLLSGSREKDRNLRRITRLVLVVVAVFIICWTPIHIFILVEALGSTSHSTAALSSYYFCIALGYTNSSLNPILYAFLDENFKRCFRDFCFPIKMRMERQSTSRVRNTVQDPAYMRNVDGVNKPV
human Serotonin, 5-Hydroxytryptamine Receptor 6 (5HT6), HTR6 (gene 3362), sequence (P50406 whole entry, looked up): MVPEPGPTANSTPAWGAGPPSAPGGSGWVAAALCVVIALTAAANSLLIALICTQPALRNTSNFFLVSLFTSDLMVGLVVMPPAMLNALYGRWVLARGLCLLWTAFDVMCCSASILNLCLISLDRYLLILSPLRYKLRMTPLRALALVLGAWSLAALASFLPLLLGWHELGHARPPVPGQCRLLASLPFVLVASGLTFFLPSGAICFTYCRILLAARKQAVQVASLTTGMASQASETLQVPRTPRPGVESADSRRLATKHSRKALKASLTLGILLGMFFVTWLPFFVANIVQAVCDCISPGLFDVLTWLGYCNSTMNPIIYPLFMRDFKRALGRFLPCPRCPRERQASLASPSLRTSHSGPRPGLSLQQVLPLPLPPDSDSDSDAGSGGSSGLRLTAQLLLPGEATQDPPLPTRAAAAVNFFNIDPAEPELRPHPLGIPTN
human Histamine 1 Receptor (H1), HRH1 (gene 3269), sequence (P35367 whole entry, looked up): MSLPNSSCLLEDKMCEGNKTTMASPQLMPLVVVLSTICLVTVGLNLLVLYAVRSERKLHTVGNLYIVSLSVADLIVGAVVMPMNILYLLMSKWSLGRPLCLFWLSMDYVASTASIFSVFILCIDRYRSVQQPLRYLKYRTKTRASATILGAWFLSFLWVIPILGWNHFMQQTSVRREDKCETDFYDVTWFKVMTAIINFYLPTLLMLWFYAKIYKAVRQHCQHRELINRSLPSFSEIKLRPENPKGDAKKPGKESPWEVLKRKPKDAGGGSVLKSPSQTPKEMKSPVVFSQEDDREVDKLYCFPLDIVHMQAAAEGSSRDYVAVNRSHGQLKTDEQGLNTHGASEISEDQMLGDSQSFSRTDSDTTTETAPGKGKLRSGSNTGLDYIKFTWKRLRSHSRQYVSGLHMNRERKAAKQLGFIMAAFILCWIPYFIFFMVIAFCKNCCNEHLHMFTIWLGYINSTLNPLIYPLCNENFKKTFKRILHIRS

With `COc1cccc([C@H](O)C2CCN(CCc3ccc(F)cc3)CC2)c1OC`, the AC50 – broadly, the concentration at which the activity in the assay is half-maximal – in experiment [1] was 12.1 µM (active); in experiment [3] it was 0.395 µM (active). The outcome in experiment [2], in experiment [4] and in experiment [5] was inactive. With `O=c1c(-c2ccc(O)cc2)coc2cc(O)cc(O)c12`, the result in experiment [2] was inactive. Besides, the AC50 in experiment [6] was 6.03 µM (active). On to `CCCOC(=O)c1cc(O)c(O)c(O)c1`, for which, in [2], the AC50 was 14.4 µM (active).

As to `CN(C[C@@H](CC[N+]12CCC(C3CCCCC3)(CC1)CC2)c1ccc(Cl)c(Cl)c1)C(=O)c1cc(C(F)(F)F)cc(C(F)(F)F)c1`, the AC50 was 10.5 µM (active) in experiment [7], 16.7 µM (active) in experiment [2], 1.53 µM (active) in experiment [3] and 33.1 µM (active) in experiment [8]. Moreover, the compound was classed as inactive in experiment [9]. Turning to `Cc1oc2c(NC(=O)c3c(Cl)cccc3Cl)cccc2c1C(C)(C)O`, the result in experiment [2] and in experiment [4] was inactive. In addition, the AC50 in [10] was 11.7 µM (active). With `CCCCCCCCOc1ccc(C(=O)c2ccccc2)c(O)c1`, the compound was classed as inactive in experiment [11]. `CC1(C)NC(=O)N(c2ccc([N+](=O)[O-])c(C(F)(F)F)c2)C1=O`: in experiment [12], the compound was called inactive. Regarding `O=C1CCC(C2CCCCC2)CC1`, the result in experiment [8] was inactive. Consider `C[C@]12CC[C@@H]3c4ccc(O)cc4CC[C@H]3[C@@H]1CC[C@H]2O`, for which the AC50 in experiment [7] is 25 µM (active). As for `CC(O)CC(C)(C)O` (configuration not stated), the AC50 in experiment [4] was 0.159 µM (active). Consider `O=C(O)Cc1cc(I)c(Oc2ccc(O)c(I)c2)c(I)c1`, for which the outcome in [2] and in experiment [9] was inactive. For `CCCCCc1ccc(N)cc1`, the outcome in experiment [9] was inactive. `CO[C@H]1/C=C/O[C@@]2(C)Oc3c(C)c(O)c4c(O)c(c(/C=N/N5CCN(C)CC5)c(O)c4c3C2=O)NC(=O)/C(C)=C\C=C\[C@H](C)[C@H](O)[C@@H](C)[C@@H](O)[C@@H](C)[C@H](OC(C)=O)[C@@H]1C`: the compound was classed as inactive in [8].

As for `CC(C)(O)c1ccc(CNC(=O)c2cccnc2Oc2ccc3nonc3c2)cc1`, the AC50 in experiment [1] is 14.3 µM (active). Moreover, the outcome in experiment [6] was inactive.

In the case of `CCCCCCCCN(C)CCCCCCCC`, the compound was classed as inactive in experiment [4].

Consider `CN1C(=O)N(c2ccccc2Br)Cc2cnc(Nc3ccc4c(c3)OCC(CO)O4)nc21` (configuration not stated), for which the compound was called inactive in [3]. In the case of `CCCCCCCCOC(=O)c1cc(O)c(O)c(O)c1`, the AC50 in experiment [2] was 12.4 µM (active); in [3], 17 µM (active); in [6] it was 8.09 µM (active); in experiment [11] it was 22.6 µM (active); in experiment [13], 42.8 µM (active). For the compound `CCN(Cc1cccc(S(=O)(=O)O)c1)c1ccc(C(=C2C=CC(=[N+](CC)Cc3cccc(S(=O)(=O)O)c3)C=C2)c2ccccc2S(=O)(=O)[O-])cc1`, the AC50 in experiment [3] is 10.3 µM (active). In the case of `CCCCCCCCCC(=O)O`, the compound was classed as inactive in [2], in experiment [3] and in [6].

Consider `CCCCOC(=O)CC(CC(=O)OCCCC)(OC(C)=O)C(=O)OCCCC`, for which the call in [4] was inactive. With `Oc1ccc2ccccc2c1`, the compound was called inactive in experiment [2] and in experiment [14]. `Cc1ccc2oc(CN(Cc3ccccc3)C(=O)Nc3c(F)cc(F)cc3F)c(-c3ccc(Cl)cc3)c2c1`: in experiment [10], the compound was called inactive.
